The values that follow come from the supplement of paper PMC9135407.

“And” between values parts separate entries of the source, which are not always exact repeats. Equal values may be shown once. Where a name gives a salt, the structure may show the parent alone. Screen size: about 5,800 compounds; about 620 (11%) showed activity. Shown is part of a subset that was picked to be rich in actives. Values without a mark were called inactive.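 The calls were made as follows: active = score above a cut-off or among the top three wells of a plate; in these data no inactive exceeds 0.85.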 Bounds are passed on as bounds.

For the assay, the system named is primary human hepatic stellate cells (donor 1). The assay is described as follows: scaled lipid accumulation score (0 = DMSO-like, 1 = nortriptyline-like); higher = stronger HSC inactivation (lipid re-accumulation), active = hit call of the paper. The following applies: 48 h.
Where [1] appears, read: library stock concentration: 1 mM.
Where [2] appears, read: library stock concentration: 3.33 mM.
Where [3] appears, read: library stock concentration: 10 mM.
Setting [4] is: library stock concentration: 80 uM.
[5] abbreviates: library stock concentration: 400 uM.
The mark [6] stands for this setting: library stock concentration: 2 mM.

With `O=C(O)CCC/C=C\C[C@@H]1[C@@H](/C=C/C(=O)COc2cccc(C(F)(F)F)c2)[C@H](O)C[C@@H]1O` [15-keto Fluprostenol], the “scaled lipid accumulation score” value under setting [1] was at most 0.
In the case of `COc1ccc(-n2nc(C(N)=O)c3c2C(=O)N(c2ccc(N4CCCCC4=O)cc2)CC3)cc1` [Apixaban], the “scaled lipid accumulation score” value by setting is: under setting [2], at most 0; under setting [3], at most 0.
As to `O=c1onc2cnc3ccccc3n12`, the “scaled lipid accumulation score” value under setting [3] was 1.01 (active).
For the compound `CC(C)CCC[C@@H](C)[C@H]1CC[C@H]2[C@@H]3CC(=O)[C@@]4(O)C[C@@H](O)CC[C@]4(C)[C@H]3CC[C@]12C` [5.alpha.-hydroxy-6-keto Cholesterol], the “scaled lipid accumulation score” value under setting [1] is at most 0.
On to `O=C(O)c1ccccc1` [Benzoic Acid], for which the “scaled lipid accumulation score” value by setting is: under setting [2], at most 0; under setting [3], 0.005.
In the same order, the values of `O=c1c2ccccc2oc2ccccc12` [Xanthone] are at most 0 and at most 0.
Take `O=c1c(-c2ccccc2)c1-c1ccccc1` [diphenylcyclopropenone]: the “scaled lipid accumulation score” value under setting [3] was 1.25 (active).
Turning to `O=C(O)c1ccccc1` [Benzoic acid], under “library stock concentration: 16.4 mM”, the “scaled lipid accumulation score” value was at most 0.
As to `Cc1ccccc1N1CCN(S(=O)(=O)C[C@]23CC[C@H](C[C@@H]2NC(=O)[C@@H](N)CCS(C)(=O)=O)C3(C)C)CC1` [L-368,899 hydrochloride], the “scaled lipid accumulation score” value under setting [3] is 0.107.
Take `O=P(O)(O)OC1[C@H](OP(=O)(O)O)[C@H](O)C(O)[C@H](O)[C@H]1OP(=O)(O)O` (stereo partly drawn) [D-myo-Inositol-1,2,6-triphosphate (sodium salt)]: the “scaled lipid accumulation score” value under setting [1] was 0.004.
With `CCNC(=O)C1=C(c2ccc(OC)cc2)C(=C2C=C(Cl)C(O)=CC2=O)NN1`, the “scaled lipid accumulation score” value under setting [3] is 0.897 (active).
In the case of `CCNC(=O)c1[nH]nc(-c2cc(Cl)c(O)cc2O)c1-c1ccc(OC)cc1`, the “scaled lipid accumulation score” value under setting [2] is 0.6.
As for `N=C(N)SCCC[C@H](N)C(=O)O` [Thioarginine (hydrobromide)], the “scaled lipid accumulation score” value under setting [1] was at most 0.
With `NCC(O)CC(=O)O` (centres undefined) [Aminohydroxybutyric acid], under setting [3], the “scaled lipid accumulation score” value is 0.017.
With `CNC(=O)c1nn(C)c2c1C(C)(C)Cc1cnc(Nc3ccc(N4CCN(C)CC4)cc3)nc1-2`, the “scaled lipid accumulation score” value reads like this: under setting [2], 0.148; under setting [3], at most 0.
As for `CN1CCN(c2ccc(OC(F)(F)F)c(Nc3ncc4c(n3)-c3c(c(C(N)=O)nn3CCO)CC4)c2)CC1` [listing 1 of 2 here], the “scaled lipid accumulation score” value under setting [4] was at most 0; the “scaled lipid accumulation score” value under setting [5] is at most 0; the “scaled lipid accumulation score” value under setting [6] was 0.15; the “scaled lipid accumulation score” value under setting [2] was at most -0.009; the “scaled lipid accumulation score” value under setting [3] is 0.668.
On to `CN1CCN(c2ccc(OC(F)(F)F)c(Nc3ncc4c(n3)-c3c(c(C(N)=O)nn3CCO)CC4)c2)CC1` [listing 2 of 2 here], for which, under setting [3], the “scaled lipid accumulation score” value is 0.879 (active).
Same read-out and setting: with `COc1cc(Br)c(S(=O)(=O)Nc2ccc(Cl)c(O[C@@H]3CCN(C)C3)c2)cc1OC` the figure was 0.116.
Take `COc1cc2c(cc1OC)[C@@H]1C(=O)c3ccc4c(c3O[C@@H]1CO2)C=CC(C)(C)O4` [Deguelin(-)]: the “scaled lipid accumulation score” value under setting [3] was at most 0.
Turning to `CCCCCCCCCCCCC/C=C/[C@@H](O)[C@H](CO)NC(=O)CCCCCCC` [C-8 Ceramide], the “scaled lipid accumulation score” value under setting [1] was at most 0.
The same measure, in the same setting: the result for `CCCCCCCCCCCCC/C=C/[C@@H](O)[C@H](CO)NC(=O)CCCCCCC` [C8 Ceramide] reads at most -0.021.
As to `CCOC(=O)[C@@H](C)Oc1cccc2c(=O)n(CC(=O)Nc3ccc4c(c3)OCCO4)ccc12`, the “scaled lipid accumulation score” value under setting [3] is 0.249.
Take `O=C(NCCCNc1nc(Nc2cccc(CN3CCOCC3)c2)ncc1C1CC1)C1CCC1`: the “scaled lipid accumulation score” value reads like this: under setting [4], at most 0; under setting [5], 0.064; under setting [6], 0.072; under setting [3], 0.406.
`CN(C)CCCNC(=O)[C@@H]1C[C@H](CN2CCOCC2)CN(Cc2ccc3ccccc3c2)C1`: the “scaled lipid accumulation score” value under setting [3] is 0.993 (active).
In the case of `CC(C)(C)NCC(O)COc1cccc2[nH]c(=O)[nH]c12` (centres undefined), the “scaled lipid accumulation score” value under setting [3] was at most -0.047.
On to `CC(C)NC[C@H](O)COc1cccc2[nH]ccc12` [S(-)-Pindolol], for which, under setting [3], the “scaled lipid accumulation score” value is at most -0.07.
On the same count and under the same terms, with `COc1ccccc1OCCNCC(O)COc1cccc2[nH]c3ccccc3c12` (centres undefined) [Carvedilol] [listing 1 of 5 here] the figure was 1.1 (active); with `CC(C)NC[C@H](O)COc1cccc2[nH]ccc12` [(S)-(-)-Pindolol], 0.001.
Regarding `CC(C)NCC(O)COc1cccc2[nH]ccc12` (centres undefined) [Pindolol], the “scaled lipid accumulation score” value is at most 0. Further, the “scaled lipid accumulation score” value (library stock concentration: 8.1 mM) is ≤ -0.006 and 0.131. Also, under setting [3], the “scaled lipid accumulation score” value was ≤ 0 and ≤ -0.055 and 0.071.
Turning to `COc1ccccc1OCCNCC(O)COc1cccc2[nH]c3ccccc3c12` (centres undefined) [Carvedilol] [listing 2 of 5 here], the “scaled lipid accumulation score” value under setting [3] was 0.936 (active).
As to `COc1ccccc1OCC(O)CO` (centres undefined) [Guaifenesin], the “scaled lipid accumulation score” value is at most 0. Further, under setting [2], the “scaled lipid accumulation score” value is at most 0. The “scaled lipid accumulation score” value under setting [3] is 0.084 and ≤ 0.
As to `COc1ccccc1OCCNCC(O)COc1cccc2[nH]c3ccccc3c12` (centres undefined) [Carvedilol tartrate], the “scaled lipid accumulation score” value under setting [3] is 0.276.
The same measure, in the same setting: the result for `COc1ccccc1OCCNCC(O)COc1cccc2[nH]c3ccccc3c12` (centres undefined) [Carvedilol] [listing 3 of 5 here] reads 1.18 (active); that for `CC(C)NCC(O)COc1cccc2[nH]ccc12` (centres undefined), at most 0.
Turning to `COc1ccccc1OCCNCC(O)COc1cccc2[nH]c3ccccc3c12` (centres undefined) [Carvedilol] [listing 4 of 5 here], under setting [3], the “scaled lipid accumulation score” value was 1.57 (active).
`COc1ccccc1OCC(O)COC(N)=O` (centres undefined) [Methocarbamol]: the “scaled lipid accumulation score” value is at most 0. Further, the “scaled lipid accumulation score” value under setting [2] was at most 0. Moreover, the “scaled lipid accumulation score” value (library stock concentration: 8.3 mM) was at most -0.001. Also, under setting [3], the “scaled lipid accumulation score” value was at most 0.
Take `COc1ccccc1OCCNCC(O)COc1cccc2[nH]c3ccccc3c12` (centres undefined) [Carvedilol] [listing 5 of 5 here]: the “scaled lipid accumulation score” value by setting is: under setting [2], at most 0; (library stock concentration: 4.9 mM) 0.302 and 0.4.
Consider `C[C@](N)(Cc1ccc(O)cc1)C(=O)O` [L-alpha-Methyl-p-tyrosine], for which the “scaled lipid accumulation score” value under setting [3] was 0.166.
For `CC(C)(C)NS(=O)(=O)c1cncc(-c2cc(F)c3nc(N)nn3c2)c1`, the “scaled lipid accumulation score” value by setting is: under setting [2], at most 0; under setting [3], at most -0.001.
In the case of `O=C(Cc1ccccc1)NO` [Phenylacetohydroxamic acid], the “scaled lipid accumulation score” value under setting [3] was at most 0.
Turning to `CCCC(=O)O[C@]1(C(=O)COC(C)=O)CC[C@H]2[C@@H]3C[C@H](F)C4=CC(=O)C=C[C@]4(C)[C@@]3(F)[C@@H](O)C[C@@]21C` [Difluprednate], the “scaled lipid accumulation score” value under setting [2] was at most 0 and the “scaled lipid accumulation score” value under setting [3] is at most -0.001.
As for `O=NN(CCCl)C(=O)NCCCl` [Carmustine], the “scaled lipid accumulation score” value (library stock concentration: 9.3 mM) was at most 0 and the “scaled lipid accumulation score” value under setting [3] is at most 0.
